# In the supplement of paper PMC8728848:
# The sample as a whole holds a higher share of the strongest signals than the screen did.
# B1: Mg1lysM (Mycosphaerella graminicola) (protein)
# chain: QRNPITITPQFDCGATNSQQYVARSGDTLTKIAQEIYHDVVGVCDIARANNLADPNRIDAGTPYTIPINCQTYDRNSCL
# Assays:
# Experiment in all cases: glycan array binding signal (z-score within array); higher = stronger binding
# Details in all cases: glycan notation: IUPAC condensed, linker removed
# [1] = biological target: Fuc(a1-2)Gal(b1-3)GlcNAc(b1-3)Gal(b1-4)Glc
# In short: (§1)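 The binding signal is a Z-score computed within each array. Data were drawn from 3228 arrays in the Consortium for Functional Glycomics database, restricted to those with a known protein sequence. Scores were averaged over arrays of the same protein sequence at different concentrations or buffers, and over linkers, and negative values can be taken as non-binding.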
# [2] = biological target: Fuc(a1-2)Gal(b1-3)[Fuc(a1-4)]GlcNAc(b1-3)[Gal(b1-4)GlcNAc(b1-6)]Gal(b1-4)Glc
# In short: as §1
# Fuc(a1-2)Gal(b1-4)Glc = biological target: Fuc(a1-2)Gal(b1-4)Glc
# In short: as §1
# [3] = biological target: Fuc(a1-2)Gal(b1-4)GlcNAc(b1-3)Gal(b1-4)GlcNAc(b1-2)Man(a1-3)[Fuc(a1-2)Gal(b1-4)GlcNAc(b1-3)Gal(b1-4)GlcNAc(b1-2)Man(a1-6)]Man(b1-4)GlcNAc(b1-4)GlcNAc
# In short: as §1
# [4] = biological target: Fuc(a1-2)Gal(b1-4)[Fuc(a1-3)]GlcNAc(b1-2)Man(a1-3)[Fuc(a1-2)Gal(b1-4)[Fuc(a1-3)]GlcNAc(b1-2)Man(a1-6)]Man(b1-4)GlcNAc(b1-4)[Fuc(a1-6)]GlcNAc
# In short: as §1
# [5] = biological target: Fuc(a1-2)Gal3S(b1-4)GlcNAc
# In short: as §1
# [6] = biological target: Fuc(a1-2)[GalNAc(a1-3)]Gal(b1-4)GlcNAc(b1-2)Man(a1-3)[Fuc(a1-2)[GalNAc(a1-3)]Gal(b1-4)GlcNAc(b1-2)Man(a1-6)]Man(b1-4)GlcNAc(b1-4)[Fuc(a1-6)]GlcNAc
# In short: as §1
# [7] = biological target: Fuc(a1-3)[Gal3S(b1-4)]GlcNAc
# In short: as §1
# Fuc(a1-4)GlcNAc = biological target: Fuc(a1-4)GlcNAc
# In short: as §1
# Gal(a1-3)Gal = biological target: Gal(a1-3)Gal
# In short: as §1
# [8] = biological target: Gal(a1-3)Gal(b1-3)[Fuc(a1-4)]GlcNAc(b1-2)Man(a1-3)[Gal(a1-3)Gal(b1-3)[Fuc(a1-4)]GlcNAc(b1-2)Man(a1-6)]Man(b1-4)GlcNAc(b1-4)GlcNAc
# In short: as §1
# [9] = biological target: Gal(a1-4)Gal(b1-4)GlcNAc(b1-2)Man(a1-3)[Gal(a1-4)Gal(b1-4)GlcNAc(b1-2)Man(a1-6)]Man(b1-4)GlcNAc(b1-4)GlcNAc
# In short: as §1
# Gal(a1-6)Glc = biological target: Gal(a1-6)Glc
# In short: as §1
# Gal(b1-3)Gal = biological target: Gal(b1-3)Gal
# In short: as §1
# [10] = biological target: Gal(b1-3)GlcNAc(b1-2)Man(a1-3)[GlcNAc(b1-4)][Gal(b1-3)GlcNAc(b1-2)Man(a1-6)]Man(b1-4)GlcNAc(b1-4)GlcNAc
# In short: as §1
# [11] = biological target: Gal(b1-3)GlcNAc(b1-3)Gal(b1-4)GlcNAc(b1-2)[Gal(b1-3)GlcNAc(b1-3)Gal(b1-4)GlcNAc(b1-6)]Man(a1-6)[Gal(b1-3)GlcNAc(b1-3)Gal(b1-4)GlcNAc(b1-2)Man(a1-3)]Man(b1-4)GlcNAc(b1-4)[Fuc(a1-6)]GlcNAc
# In short: as §1
# [12] = biological target: Gal(b1-3)GlcNAc(b1-6)[Gal(b1-3)]GalNAc
# In short: as §1
# [13] = biological target: Gal(b1-4)GlcNAc(b1-2)Man(a1-6)Man(b1-4)GlcNAc(b1-4)GlcNAc
# In short: as §1
# Gal6S(b1-4)GlcNAc = biological target: Gal6S(b1-4)GlcNAc
# In short: as §1
# GalNAc(a1-3)GalNAc = biological target: GalNAc(a1-3)GalNAc
# In short: as §1
# [14] = biological target: GalNAc3S(b1-4)[Fuc(a1-3)]GlcNAc
# In short: as §1
# [15] = biological target: Glc(a1-4)Glc(a1-4)Glc(a1-4)Glc
# In short: as §1
# GlcA(b1-6)Gal = biological target: GlcA(b1-6)Gal
# In short: as §1
# [16] = biological target: GlcNAc(a1-4)Gal(b1-4)GlcNAc(b1-3)Gal(b1-4)Glc
# In short: as §1
# [17] = biological target: GlcNAc(b1-2)Man(a1-3)[GlcNAc(b1-2)Man(a1-6)]Man(b1-4)GlcNAc(b1-4)GlcNAc
# In short: as §1
# [18] = biological target: GlcNAc(b1-2)[GlcNAc(b1-4)]Man(a1-3)[GlcNAc(b1-4)][GlcNAc(b1-2)[GlcNAc(b1-6)]Man(a1-6)]Man(b1-4)GlcNAc(b1-4)[Fuc(a1-6)]GlcNAc
# In short: as §1
# [19] = biological target: GlcNAc(b1-3)Gal(b1-4)GlcNAc(b1-2)[GlcNAc(b1-3)Gal(b1-4)GlcNAc(b1-6)]Man(a1-6)[GlcNAc(b1-3)Gal(b1-4)GlcNAc(b1-2)Man(a1-3)]Man(b1-4)GlcNAc(b1-4)GlcNAc
# In short: as §1
# [20] = biological target: GlcNAc(b1-3)Gal(b1-4)GlcNAc(b1-3)Gal(b1-4)GlcNAc(b1-3)Gal(b1-4)GlcNAc(b1-2)Man(a1-3)[GlcNAc(b1-3)Gal(b1-4)GlcNAc(b1-3)Gal(b1-4)GlcNAc(b1-3)Gal(b1-4)GlcNAc(b1-2)Man(a1-6)]Man(b1-4)GlcNAc(b1-4)[Fuc(a1-6)]GlcNAc
# In short: as §1
# GlcNAc(b1-3)Man = biological target: GlcNAc(b1-3)Man
# In short: as §1
# [21] = biological target: GlcNAc(b1-4)GlcNAc(b1-4)GlcNAc
# In short: as §1
# [22] = biological target: GlcNAc(b1-4)GlcNAc(b1-4)GlcNAc(b1-4)GlcNAc(b1-4)GlcNAc
# In short: as §1
# [23] = biological target: GlcNAc(b1-4)GlcNAc(b1-4)GlcNAc(b1-4)GlcNAc(b1-4)GlcNAc(b1-4)GlcNAc
# In short: as §1
# [24] = biological target: Kdn(a2-3)Gal(b1-4)[Fuc(a1-3)]GlcNAc
# In short: as §1
# [25] = biological target: Neu5Ac(a2-3)Gal(b1-3)GlcNAc(b1-2)Man(a1-3)[GlcNAc(b1-4)][Neu5Ac(a2-3)Gal(b1-3)GlcNAc(b1-2)Man(a1-6)]Man(b1-4)GlcNAc(b1-4)GlcNAc
# In short: as §1
# [26] = biological target: Neu5Ac(a2-3)Gal(b1-3)GlcNAc(b1-2)[Neu5Ac(a2-3)Gal(b1-3)GlcNAc(b1-4)]Man(a1-6)[Neu5Ac(a2-3)Gal(b1-3)GlcNAc(b1-2)Man(a1-3)]Man(b1-4)GlcNAc(b1-4)GlcNAc
# In short: as §1
# [27] = biological target: Neu5Ac(a2-3)Gal(b1-3)[Fuc(a1-4)]GlcNAc
# In short: as §1
# [28] = biological target: Neu5Ac(a2-3)Gal(b1-4)GlcNAc(b1-2)Man(a1-3)[GlcNAc(b1-4)][Neu5Ac(a2-3)Gal(b1-4)GlcNAc(b1-2)Man(a1-6)]Man(b1-4)GlcNAc(b1-4)GlcNAc
# In short: as §1
# [29] = biological target: Neu5Ac(a2-3)Gal(b1-4)GlcNAc(b1-6)[Neu5Ac(a2-3)Gal(b1-3)]GalNAc
# In short: as §1
# [30] = biological target: Neu5Ac(a2-3)Gal(b1-4)GlcNAc6S
# In short: as §1
# [31] = biological target: Neu5Ac(a2-6)Gal(b1-4)GlcNAc(b1-2)Man(a1-3)[GlcNAc(b1-2)Man(a1-6)]Man(b1-4)GlcNAc(b1-4)GlcNAc
# In short: as §1
# [32] = biological target: Neu5Ac(a2-6)Gal(b1-4)GlcNAc(b1-3)Gal(b1-4)GlcNAc(b1-3)GalNAc
# In short: as §1
# [33] = biological target: Neu5Ac(a2-6)Gal(b1-4)GlcNAc(b1-3)GalNAc
# In short: as §1
# [34] = biological target: Neu5Ac(a2-6)GalNAc(b1-4)GlcNAc
# In short: as §1
# [35] = biological target: Neu5Ac(a2-6)GlcNAc(b1-4)GlcNAc(b1-4)GlcNAc
# In short: as §1
# Neu5Ac(b2-6)GalNAc = biological target: Neu5Ac(b2-6)GalNAc
# In short: as §1
# [36] = biological target: Neu5Gc(a2-3)Gal(b1-3)GlcNAc
# In short: as §1
# [37] = biological target: Neu5Gc(a2-8)Neu5Gc(a2-6)Gal(b1-4)GlcNAc
# In short: as §1
binder,measurement,setting,value
B1,glycan array binding signal (z-score),[1],-0.073
same,glycan array binding signal (z-score),[2],-0.074
same,glycan array binding signal (z-score),Fuc(a1-2)Gal(b1-4)Glc,-0.06
same,glycan array binding signal (z-score),[3],-0.081
same,glycan array binding signal (z-score),[4],0.076
same,glycan array binding signal (z-score),[5],-0.038
same,glycan array binding signal (z-score),[6],-0.079
same,glycan array binding signal (z-score),[7],-0.075
same,glycan array binding signal (z-score),Fuc(a1-4)GlcNAc,-0.078
same,glycan array binding signal (z-score),Gal(a1-3)Gal,-0.086
same,glycan array binding signal (z-score),[8],-0.048
same,glycan array binding signal (z-score),[9],-0.061
same,glycan array binding signal (z-score),Gal(a1-6)Glc,-0.075
same,glycan array binding signal (z-score),Gal(b1-3)Gal,-0.061
same,glycan array binding signal (z-score),[10],0.125
same,glycan array binding signal (z-score),[11],0.02
same,glycan array binding signal (z-score),[12],-0.054
same,glycan array binding signal (z-score),[13],-0.083
same,glycan array binding signal (z-score),Gal6S(b1-4)GlcNAc,-0.051
same,glycan array binding signal (z-score),GalNAc(a1-3)GalNAc,0.308
same,glycan array binding signal (z-score),[14],0.01
same,glycan array binding signal (z-score),[15],-0.073
same,glycan array binding signal (z-score),GlcA(b1-6)Gal,-0.062
same,glycan array binding signal (z-score),[16],-0.084
same,glycan array binding signal (z-score),[17],-0.057
same,glycan array binding signal (z-score),[18],-0.071
same,glycan array binding signal (z-score),[19],-0.06
same,glycan array binding signal (z-score),[20],-0.081
same,glycan array binding signal (z-score),GlcNAc(b1-3)Man,-0.057
same,glycan array binding signal (z-score),[21],16.5
same,glycan array binding signal (z-score),[22],11.9
same,glycan array binding signal (z-score),[23],7.47
same,glycan array binding signal (z-score),[24],-0.081
same,glycan array binding signal (z-score),[25],-0.076
same,glycan array binding signal (z-score),[26],0.149
same,glycan array binding signal (z-score),[27],-0.096
same,glycan array binding signal (z-score),[28],-0.076
same,glycan array binding signal (z-score),[29],-0.062
same,glycan array binding signal (z-score),[30],-0.075
same,glycan array binding signal (z-score),[31],-0.054
same,glycan array binding signal (z-score),[32],-0.091
same,glycan array binding signal (z-score),[33],-0.076
same,glycan array binding signal (z-score),[34],0.004
same,glycan array binding signal (z-score),[35],4.06
same,glycan array binding signal (z-score),Neu5Ac(b2-6)GalNAc,-0.076
same,glycan array binding signal (z-score),[36],-0.04
same,glycan array binding signal (z-score),[37],-0.072
